About 79,000 compounds went through this panel and 15% of them were active in at least one assay; those are over-represented in the sample as a whole. Rule as the data show it: active = growth inhibition above about 70%; inactive = the rest.
How the values were obtained:
[1] = NCI Yeast Anticancer Drug Screen. Data for the rad50 strain (AID 155);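 also: 0% = growth of vehicle-only cultures of the same strain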; settings: S. cerevisiae rad50 strain growth inhibition; at 50.0 µM; active compounds read high
Summary of the method: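 Relative growth inhibition (compound vs vehicle) was measured in yeast with a defined repair-gene alteration.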

[2] = NCI Yeast Anticancer Drug Screen. Data for the mec2-1 strain (AID 157); settings: S. cerevisiae mec2-1 strain, at 50.0 µM, active compounds read high
Summary of the method: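 mec2-1 yeast strain, carrying an alteration in DNA damage repair or cell cycle control, was exposed to compounds; growth inhibition was measured relative to vehicle-treated controls.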

[3] = NCI Yeast Anticancer Drug Screen. Data for the sgs1 mgt1 strain (AID 161);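 also: 0% = growth of cultures given vehicle only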; settings: S. cerevisiae sgs1 mgt1 strain, at 50.0 µM, active compounds read high
Summary of the method: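 This yeast growth screen uses a strain with defined DNA-repair lesions; compound-treated growth is compared with vehicle-treated growth.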

[4] = NCI Yeast Anticancer Drug Screen. Data for the cln2 rad14 strain (AID 165);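 also: 0% = growth equal to vehicle treated cultures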; settings: S. cerevisiae cln2 rad14 strain, at 50.0 µM, active compounds read high
Summary of the method: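 Yeast carrying cln2 and rad14 alterations (cell cycle control and DNA damage repair) were exposed to compounds. Growth inhibition was measured against vehicle-treated controls.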

[5] = NCI Yeast Anticancer Drug Screen. Data for the bub3 strain (AID 167); settings: S. cerevisiae bub3 mutant strain, at 50.0 µM, active compounds read high
Summary of the method: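 Screening used yeast with an engineered genetic alteration affecting cell cycle control. Compound-exposed cultures were compared with vehicle cultures, and reduced growth was taken as inhibition.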

[6] = NCI Yeast Anticancer Drug Screen. Data for the mlh1 rad18 strain (AID 175); settings: S. cerevisiae mlh1 rad18 strain growth inhibition; at 50.0 µM; active compounds read high
Summary of the method: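 Growth inhibition of the yeast strain was measured after compound exposure and expressed relative to vehicle-treated controls. The strain carries defined defects in DNA damage repair.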

Measured: growth inhibition

Cn1cnc(N2CCCC2)c(C#N)c1=S
inactive: [1] 3.45% | [2] -4.95% | [3] -4.7% | [4] -12.2% | [5] 2.55% | [6] 0.25%

O=C(c1ccc(Cl)s1)C(Cl)C(Cl)c1ccc(Cl)s1 (stereo not drawn)
inactive: [1] -20.5% | [2] -2.4% | [3] 1.2% | [4] -12.4% | [5] 29.6% | [6] -3.55%

CCOC(=O)/C(C#N)=C/c1ccc(-c2cc(C(F)(F)F)cc(C(F)(F)F)c2)o1
inactive: [1] -17.9% | [2] -7% | [3] -8% | [4] -15.4% | [5] -2.5% | [6] -0.8%

Cc1cc(C(N)=O)c2ccccc2n1
inactive: [1] -11% | [2] -47.2% | [3] -15.7% | [4] 11.4% | [5] -34.4% | [6] -6.25%

CN(Cc1cccc(Cl)c1)C(=O)NC(C)(C)C
inactive: [1] 2.85% | [2] -6.85% | [3] 15.8% | [4] 4.2% | [5] 14.6% | [6] 0.05%

Cc1cccc(C(=O)NN)c1O
inactive: [1] -1.7% | [2] -14.7% | [3] -6.25% | [4] 5.7% | [5] 23.9% | [6] 22.2%

O=C(O)/C=C/C(=O)N1Cc2cc3ccccc3nc2C1
inactive: [1] -5.75% | [2] -31.1% | [3] -45.8% | [4] -28.1% | [5] -56.2% | [6] -13.7%

CN(C)S(=O)(=O)C(c1ccccc1)C(c1ccccc1)S(=O)(=O)N(C)C (stereo not drawn)
inactive: [1] 47% | [2] -4.4% | [3] 27.1% | [4] 2% | [5] -4.75% | [6] 1.5%

CC1=C(C(=O)CC(=O)C(=O)Nc2cccc(C)c2C)Sc2ccccc2N1
inactive: [1] -24.6% | [2] -43.1% | [3] -12.8% | [4] -1.9% | [5] -13.8% | [6] -12.5%

CN1C(c2ccccc2)=C(C#N)C(=O)CC(c2ccc(Cl)cc2)N1C (stereo not drawn)
inactive: [1] -7.75% | [2] 0.05% | [3] -4.75% | [4] -15.8% | [5] -15.8% | [6] 2.65%

CCNC(=O)OCCN1C(=O)C2C3CCC(O3)C2C1=O (stereo not drawn)
inactive: [1] 5.25% | [2] 11.4% | [3] 22.1% | [4] 3.35% | [5] 8.5% | [6] 12.8%

NC(=O)C(=O)C1CCC2=C(Sc3ccccc3N2)C1=O (stereo not drawn)
inactive: [1] 39.5% | [2] -5.4% | [3] -6.35% | [4] 30.1% | [5] 34% | [6] 4.5%

O=C(C[n+]1cccc(C(=O)Nc2ccc(Cl)cc2)c1)Nc1ccccc1
inactive: [1] -10.9% | [2] -13.7% | [3] -2.45% | [4] 15.2% | [5] -4.35% | [6] 0.65%

CC(C)(C)CC(C)(C)c1ccc(OCCOc2ccc([N+](=O)[O-])cc2N)cc1
inactive: [1] 56.5% | [2] 11.1% | [3] 41.6% | [4] 4% | [5] 4.9% | [6] 26.1%

Cc1cc(N(CCC#N)CCC#N)ccc1/C=C/C(=O)Nc1cccc(Cl)c1
inactive: [1] 8.95% | [2] 4.6% | [3] 3.55% | [4] 13.2% | [5] 27.4% | [6] 7.65%

CCCC(C)C(C)O (stereo not drawn)
inactive: [1] -21.4% | [2] -45.6% | [3] 0.15% | [4] -11.1% | [5] -24.1% | [6] -14.8%

Cc1n[nH]c(=O)n1-n1cccc1
inactive: [1] -10.1% | [2] -5.35% | [3] -35.5% | [4] 7.1% | [5] -37.2% | [6] 2.55%

CC(C)(C)NC(=O)Oc1cccnc1
inactive: [1] 7.1% | [2] -4.6% | [3] -12.6% | [4] -42.4% | [5] 27.6% | [6] 8%

O=C(CC1=Nc2nnc(-c3nnc4n3C(=O)C(CC(=O)C3CC3)=N4)n2C1=O)C1CC1
inactive: [1] -10% | [2] 2.95% | [3] -5.25% | [4] -16.6% | [5] -4.8% | [6] -3.8%

OC1CCCSC1 (stereo not drawn)
inactive: [1] 18.1% | [2] -15.9% | [3] 12.8% | [4] 4.75% | [5] 16.6% | [6] 27.9%

Oc1ccc(-c2c3ccccc3c(-c3ccc(OCCBr)cc3)c3ccccc23)cc1
inactive: [1] -24.2% | [2] -9.75% | [3] -9.9% | [4] 4.65% | [5] -11.3% | [6] 7.4%

COC(=O)/C=C/c1ccc(OC)c(OC)c1
inactive: [1] 22.3% | [2] 0.4% | [3] 13.6% | [4] -2.2% | [5] 64.5% | [6] 50%

Oc1cc2c(cc1C(c1ccc(Cl)cc1)N1CCCCC1)OCO2 (stereo not drawn)
inactive: [1] 9.65% | [2] -1.6% | [3] 1.25% | [4] -6.4% | [5] 11.1% | [6] 5.75%

O=C1CC(c2ccccc2)Oc2ccccc21 (stereo not drawn)
inactive: [1] -24.5% | [2] -58.1% | [3] -16.8% | [4] 8.2% | [5] -25.2% | [6] -24.1%

CC1(C)CCC2(C)CC=C3C(C)(CCC4C3(C)CCC3C(C)(C)C(O)CCC43C)C2C1 (stereo not drawn)
inactive: [1] 0.9% | [2] -4.2% | [3] -23.2% | [4] -10.3% | [5] -18% | [6] -10.4%

CCCCCOc1ccc(C(=O)OC)cc1
inactive: [1] -25.9% | [2] -5.15% | [3] 6.2% | [4] -22.8% | [5] -0.1% | [6] -20%

CN(C)c1ccc(/C=c2\[nH]c(=O)/c(=C\c3ccc(N(C)C)cc3)[nH]c2=O)cc1
inactive: [1] 4.3% | [2] 4.6% | [3] 12.2% | [4] 14.6% | [5] -8.55% | [6] 16.2%

Nc1nc(N)c(N=Nc2ccc(Cl)cc2)c(=O)[nH]1
inactive: [1] 19.9% | [2] -20.6% | [3] -26.1% | [4] 23.1% | [5] 5.35% | [6] 13.7%

COc1ccc(CSc2nc3ccccc3nc2-c2cccs2)cc1
inactive: [1] -16.2% | [2] -39.2% | [3] -43.8% | [4] -1.35% | [5] -24.9% | [6] -54.8%

Cc1cc(=O)c2c3c(ccc2[nH]1)Oc1ccccc1O3
inactive: [1] 7.9% | [2] 5.95% | [3] 5.2% | [4] 8.45% | [5] 7.1% | [6] 13.1%

CCCCS(=O)(=O)Cc1ccccc1
inactive: [1] 1.75% | [2] -0.55% | [3] -1.25% | [4] -14.1% | [5] 0.3% | [6] -17.4%

C=CCOC(=O)Nc1cc(Cl)ccc1C
inactive: [1] 3.9% | [2] 1.2% | [3] -8.5% | [4] -9.25% | [5] -1.55% | [6] -9.8%

O=C(Cn1c(C(=O)c2ccccc2)nc2ccccc21)c1ccccc1
inactive: [1] -39.2% | [2] -16.6% | [3] -32.8% | [4] -8.95% | [5] -16.4% | [6] -18%

Cc1cccc(C)c1NC(=S)N1CCC(CCCC2CCN(C(=S)Nc3c(C)cccc3C)CC2)CC1
inactive: [1] -12.8% | [2] -18.6% | [3] -1.65% | [4] 15.7% | [5] 4.8% | [6] 12.2%

CC(=O)C1=CN(C)c2ccccc2S1
inactive: [1] 29.6% | [2] 1.75% | [3] 12.2% | [4] -2.55% | [5] -12.8% | [6] 6.15%

CN(C)CCNC(=O)c1cccc2nc3c(C(=O)NCCN(C)C)cccc3nc12
inactive: [1] -11.7% | [2] -20.4% | [3] -46.6% | [4] -33.7% | [5] -34.1% | [6] -40.5%

O=C(/C=C/c1ccccc1)NC1C=Nc2ccccc2NC1=O (stereo not drawn)
inactive: [1] 13.8% | [2] 18.2% | [3] 7.2% | [4] -11.9% | [5] 7.05% | [6] 16.1%

O=C1c2ccccc2CCC12OC2c1ccncc1 (stereo not drawn)
inactive: [1] 12.1% | [2] 27.1% | [3] 25% | [4] 6.75% | [5] 39.4% | [6] 29.6%
